Several values for one entry are separate records, joined by “and”; a condition that tells them apart may be missing. Equal values may be shown once. About 83,000 compounds went through this panel and 20% of them were active in at least one assay; those are over-represented in the sample as a whole.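 Results are percent growth after 48 hours of single-concentration exposure. 100 means growth as in untreated cells, lower positive values show inhibition; negative values down to -100 show cell death.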 Activity calls are given as the source filed them.

For one assay, the system named is T-47D breast. Put plainly: NCI-60 one-dose screen, 48 h (100 = growth as untreated, 0 = no growth, -100 = all killed). Particulars: 10 µM. The method, then: Growth inhibition of the T-47D human tumor cell line is measured as a screen for anti-cancer activity. Cells are grown in 96 well plates and exposed to the test compound for 48 hours. Compounds are tested at a single concentration, which is 10^-5 M for most compounds. The reported endpoint is percent growth (GI% or GIPRCNT), where numbers from 0 - 100% represent growth inhibition, and numbers from -100% - 0 represent cell death. For example, a value of 40 represents 60% growth inhibition. A value of 0 means no net growth occurred over the course of the experiment. A value of -40 indicates 40% of cells at the beginning of the experiment died by the end of the experiment. A value of -100 means all cells are dead at the end of the experiment.
NCI-60 Human Tumor Cell Lines Screen was performed using the standard one-dose NCI protocol, which is described in more detail at https://dtp.cancer.gov/discovery_development/nci-60/default.htm.
Compounds with GIPRCNT values below 10 were considered active. Activity score was based on GIPRCNT using the following formula: […]
Score is 0 for GIPRCNT values of 100 or above, 50 for GIPRCNT values of 0, and 100 for GIPRCNT values of -100.
For `CC(=O)/C=C/c1ccc(OCc2ccc(C(C)(C)C)cc2)cc1`, the growth was 52.8% (inactive). In the case of `CC(=O)/C=C/c1ccc(OCc2ccc(Cl)cc2)cc1`, the growth was 93.1% (inactive).

Still in this assay, the particulars now being: 10 µM unless noted.
For `Cc1nonc1-c1ccc2c(c1)OCO2`, the growth was 88.5% (inactive) and 98.4% (inactive). On to `Cc1nc2sc(C(=O)Nc3cccc4ncccc34)c(N)c2cc1C(C)O` (stereo not given), for which the growth was 76.2% (inactive). With `CCN1CCN(CC(=O)Nc2nc3ccc(NCc4ccc(C)cc4)cc3s2)CC1`, the growth is 50.7% (inactive). As for `O=C(CCl)n1nnnc1Cc1ccccc1`, the growth was 98.8% (inactive). Turning to `N#CC1C(=O)c2ccccc2C1c1ccccc1` (stereo not given), the growth was 96.5% (inactive) and 99.9% (inactive).

In the case of `O=C(CCl)N(O)c1ccc(/C=C/c2ccccc2)cc1`, the growth was 63.8% (inactive) and 59.5% (inactive). Consider `COc1cc(NS(=O)(=O)C(C)C)cc(-c2cc(-c3ccc(N4CCNCC4)cc3)cnc2N)c1`, for which the growth was 81.9% (inactive). Consider `[2H]C([2H])([2H])Oc1cccc(/C=C/C(=O)/C=C(/C=C/c2cccc(OC([2H])([2H])[2H])c2OC([2H])([2H])[2H])OB(F)F)c1OC([2H])([2H])[2H]`, for which the growth was 50.6% (inactive). Turning to `CONC1=Nc2cc(NC(N)=NCc3ccccc3)c(N(C)C3CCCCC3)cc2OC1`, the growth was 63.7% (inactive). As to `CN1CCCc2cc(/C=C3\SC(=S)N(C(Cc4ccc(O)cc4)C(=O)O)C3=O)ccc21` (stereo not given), the growth is 87.1% (inactive). Take `CC[C@]1(O)CC2CN(CCc3c([nH]c4ccccc34)C(C(=O)OC)(c3cc4c(cc3OC)N(C=O)[C@H]3[C@@](O)(C(=O)OC)[C@H](OC(C)=O)[C@]5(CC)[C@@H]6C[C@@H]6CN6CC[C@]43[C@@H]65)C2)C1` (stereo not given in full): the growth was 72.1% (inactive). `COc1ccc(/C=C(\C#N)c2cc3ccccc3[nH]2)cc1`: the growth is 28.3% (inactive).

Turning to `O=C1C=C(Nc2ccccc2)c2ncccc2C1=O`, the growth was -48.3% (active). Same read-out and setting: the result for `Fc1ccccc1-c1cnn2cc(-c3ccccc3)cnc12` reads 98.1% (inactive); that for `O=C1CCc2c(sc3[nH]c(=S)n(Cc4ccc(Cl)cc4)c(=O)c23)C1`, -3.14% (active).

On to `Nc1nc(CSc2n[nH]c(N)n2)nc(Nc2ccccc2)n1`, for which the growth is 94.5% (inactive). Same read-out and setting: the result for `Cc1c(CC(=O)OCCO)cc(-c2ccc(Cl)cc2)n1-c1ccccc1` reads 72.3% (inactive). `COc1cc(C(=O)c2ccccc2C(=O)O)c(OC)c2c1CCCC2`: the growth was 90.9% (inactive) and 95.7% (inactive).

Take `C=C[C@]1(C)C=C2CC[C@@H]3C(C)(C)C(=O)CC[C@@]3(C)[C@@H]2CC1`: the growth is 105% (inactive). `CC(Sc1ccccc1)C(=O)O` (stereo not given): the growth is 105% (inactive). As to `C#CCOc1cccc(Nc2ncc3ncn(C4CCN(C(=O)CCl)C4)c3n2)c1` (stereo not given), the growth was -10.5% [6.25 µM] (active).

`CC1=CC=C(NC(=O)/C=C/c2ccccc2)CC1Nc1nccc(-c2cccnc2)n1` (stereo not given): the growth was 48.1% (inactive).

Turning to `Cc1[nH]c(C(=O)Nc2nc3ccc(NC(=O)CCN)cc3s2)c(Cl)c1Cl`, the growth is 54.8% (inactive).

Take `CCNC(=S)n1nc(SC)c(C(=O)OCC)c1N`: the growth is 86.4% (inactive). With `COc1ccc(C/C(C)=C(/c2ccc(OCCN3CCCC3)cc2)c2ccc(OC(=O)NCc3ccccc3)cc2)cc1`, the growth was 51% (inactive).

For `O=C(O)c1ccccc1Cc1ccc(F)c2ccccc12`, the growth was 101% (inactive) and 108% (inactive). Take `CCOC(=O)N(O)c1ccc(/C=C/c2ccccc2)cc1`: the growth was 11.2% (inactive) and 5.56% (active). For the compound `NCCOCCOc1ccccc1`, the growth was 101% (inactive). The same measure, in the same setting: the value for `CC[C@@H]1NC(=O)[C@H]([C@H](O)[C@H](C)C/C=C/c2ccc(CN3C(=O)C(C)=C(C)C3=O)cc2)N(C)C(=O)[C@H](C(C)C)N(C)C(=O)[C@H](CC(C)C)N(C)C(=O)[C@H](CC(C)C)N(C)C(=O)[C@@H](C)NC(=O)[C@H](C)NC(=O)[C@H](CC(C)C)N(C)C(=O)[C@H](C(C)C)NC(=O)[C@H](CC(C)C)N(C)C(=O)CN(C)C1=O` was 54.7% (inactive). Same read-out and setting: the value for `COc1ccc(-c2c[nH]c(C(=O)O)c2-c2cc(OC)c(OC)c(OC)c2)cc1` was 15.3% (inactive). Still for that read-out and setting: the result for `COC(=O)N/N=C/c1c[n+]([O-])c2ccccc2[n+]1[O-]` reads 20.4% (inactive); that for `CN1C(=O)N(C)C2(c3ccccc3)N(CC(=O)Nc3ccccc3O)C(=O)NC12c1ccccc1` (stereo not given), 98.5% (inactive); that for `O=C(CN1C(=O)S/C(=C\C(Cl)=C\c2ccccc2)C1=O)NC1C=CS(=O)(=O)C1` (stereo not given), 4.56% (active). As to `COc1ccc(/C=C/C(=O)c2cc3c(N)c(C(=O)Nc4ccccc4Cl)sc3nc2C)cc1`, the growth is 30.3% (inactive). Regarding `CCNC(=O)Oc1ccc(/C(=C(/C)Cc2ccc(OC)cc2)c2ccc(OCCN(CC)CC)cc2)cc1`, the growth was 27.4% (inactive).

Take `COc1ccc(/C=C2\COc3ccc(O)c(O)c3C2=O)c(OC)c1OC`: the growth was 12.1% (inactive).

The assay is the same for the next values; noted with them: 100 µM.
Turning to `CC(=O)/C=C/c1ccc(OCc2ccc(C(C)(C)C)cc2)cc1`, the growth is 5.88% (active). Consider `CC(=O)/C=C/c1ccc(OCc2ccc(Cl)cc2)cc1`, for which the growth is 20.2% (inactive).

For the origin of these results see PubChem BioAssay (NCI).
